Pf Dd2 inh: qHTS Primary assay for Inhibitors of Plasmodium falciparum Dd2 growth in vitro. 4.3% of 120,000 active. Potency, µM (top dose mostly 28.9 µM), actives largely listed as inhibitors. AID 1347417, 2020. P. falciparum Dd2 growth, SYBR Green, 72 h; active means well fitted inhibition curve with a large enough effect; further: nearly all actives have a fitted effect of over 65% in size
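Readout: SYBR Green fluorescence, 485 nm excitation, 535 nm emission, after ~16 h lysis at 37C. Before that, Dd2-infected red cells (2.5% hematocrit) grew 72 h with compound, 29 uM top final concentration.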
Of the large screens only hits and unclear results are named; the others gave an inactive call; ! = a repeat was not active. The full list was thinned out, with hits kept by preference.

O=C(c1cc(COc2ccccc2F)[nH]n1)N1CCOCC1	none
O=C(O)C[C@@H]1CCN(C(=O)Nc2ccc(F)cc2)C[C@@H]1CCN1CCCCC1	none
COCc1cc(C[C@@H]2C[C@H](NC3CCC3)C2(C)C)no1	none
Cc1ccc(NC(=O)N[C@@H]2C=C(C(=O)N[C@H]3CCCNC3=O)C[C@@H](O)[C@@H]2O)cc1	none
CC(C)(C)C(=O)N[C@H]1CO[C@H]2[C@@H]1OC[C@@H]2Nc1nccc(-c2ccc(-c3ccccc3)cc2)n1	none
CCC(C)NC(=O)c1ccc2c(c1)sc1nc(-c3ccc(OC)cc3)cn12 (configuration not stated)	none
COC(=O)[C@H]1CCCN1C(=O)[C@@H]1C[C@H](NC(=O)NC2CCCCC2)CN1C(=O)CSC	none
CC(C(=O)N1CCOCC1)N1C(=O)COc2ccc(C(=O)COc3ccc(Cl)cc3)cc21 (configuration not stated)	none
COc1ccc(N2CCN(C(=O)Cn3c(-c4cnccn4)nc(C)c(C)c3=O)CC2)cc1	none
C[C@@H](NC(=O)c1ccccc1)c1c(-c2ccc(Cl)cc2)noc1C(=O)O	none
O=C1N(Cc2cccnc2)C[C@H]2CN(Cc3ccc(C(F)(F)F)cc3)CCN12	none
Cc1cccc(NC(=O)c2c(C)oc3ncnc(N4CCCCC4)c23)c1C	none
Cc1ccc(CNC(=O)N2CCCCCCN(C)C(=O)[C@@H]3CCC[C@@H]32)cc1	none
COCCNC(=O)[C@@H]1C[C@H](Oc2ccccc2)CN1C(=O)c1cc(C)n(C)n1	none
O=C(NCc1cccnc1)c1nc(-c2ccccc2)cc2[nH]ccc12	none
CC(C)(C)OC(=O)N1CCC(c2c(C(=O)NCCN3CCCC3)cnn2-c2ccc(Cl)cc2)CC1	Pf Dd2 inh 7.1µM
CCCS(=O)(=O)N1C[C@@H](Oc2ccccc2)C[C@H]1C(=O)N1CCOCC1	none
COc1cccc(C(=O)N2CCC(n3cc(-c4nc(-c5ccccc5)no4)nn3)CC2)c1OC	none
Cc1ccc2c(C)c(C(=O)N3CC[C@H](O)[C@@H](O)C3)oc2c1	none
CCn1c(=O)c2sccc2n2c(CCCC(=O)N3CCN(c4ccccc4OC)CC3)nnc12	none
Cc1ccc(C)c(N2CCN(C(=O)CN3CCSc4ccccc43)CC2)c1	none
CCN(CC)C(=O)Cn1c(C)ccc(NS(=O)(=O)c2ccc(OC)cc2)c1=O	none
COc1ccc(C(=O)Nc2cnc(-c3ccc(Cl)cc3)nc2)cc1	none
O=C(c1ccoc1)N1CC(Oc2cccc(-c3nc(-c4ccccc4)no3)c2)C1	none
C[C@H]1[C@@H]2[C@@H](O)C([C@H](C)C(=O)NCc3ccc(F)cc3)CC[C@@]2(C)CC[C@@H]1NC(=O)c1cnccn1 (some centres not stated)	Pf Dd2 inh 8.9µM
CNC(=O)[C@@H]1C[C@H](n2cc(C(C)(C)NC(=O)c3cccc(F)c3F)nn2)CN1	none
Cc1ccc(NC(=O)Cn2c(=O)oc3cc(S(=O)(=O)N4CCCCCC4)ccc32)cc1Cl	none
Cc1cc(-c2cnc(Nc3ccc(F)cc3)c3c2CCO3)ccn1	none
Cc1cc(Oc2c(C(F)(F)F)oc3c(CN4CCC(C)CC4)c(O)ccc3c2=O)cc(C)c1Cl	Pf Dd2 inh 0.45µM
Cc1cccc(NC(=O)CCNS(=O)(=O)c2cccc3nsnc23)c1C	none
COc1ccc(CCN2C(=O)c3[nH]nc(-c4ccccc4O)c3C2c2ccccc2)cc1 (configuration not stated)	Pf Dd2 inh 8.9µM
COc1ccc(-n2c(SCC(=O)NCc3ccc(C)cc3)nc3n[nH]c(C)c3c2=N)cc1	Pf Dd2 inh 10µM
Cc1cccc(S(=O)(=O)c2cn(C)c3cc(N4CCC(C)CC4)c(F)cc3c2=O)c1	none
Cc1ccc(CN2CCC(n3cc[nH]c3=O)CC2)cc1	none
Cc1ccc(S(=O)(=O)C(CNC(=O)Cc2ccc(Cl)cc2)c2cccs2)cc1 (configuration not stated)	none
CCC(=O)N1CCc2cc(Br)cc(S(=O)(=O)CCC(=O)Nc3ccc(CC)cc3)c21	none
CCc1nncn1C1CCN(S(=O)(=O)c2ccc(C)c(Cl)c2)CC1	none
COc1cccc(Nc2ncc3c(n2)C(C)(C(=O)NCCN2CCOCC2)CC3)c1 (configuration not stated)	none
COCCNC(=O)C1CCCN(Cc2ccncc2)CCC(=O)NCC1 (configuration not stated)	none
COc1cccc(N2C(=O)NC(=NC3CCCCC3)C23CCN(C(=O)c2ccccc2)C3)c1 (configuration not stated)	none
CC(=O)Nc1ccc(CN2CCC(N3CCOC3=O)CC2)cc1	none
COCCNC(=O)c1ccc(NC(=O)N2CCCCc3ccccc32)cc1	none
CCOC(=O)N1CCc2c(sc3c2c(=O)n(-c2ccccc2)c(=O)n3CC(=O)Nc2ccc(OC)cc2OC)C1	Pf Dd2 inh 4.5µM
Cc1nc(N2CCC(NC(=O)Cc3cccs3)CC2)cc(C(F)(F)F)n1	none
CC(=O)Nc1cccc(-c2cc(C(=O)NCc3c(C)cc(C)[nH]c3=O)c3c(c2)N(C(C)C)CCO3)c1	Pf Dd2 inh 1.78µM
O=C(CSc1nc2ccccc2c2nc(-c3ccccc3)nn12)Nc1ccc(Br)cc1	none
CCc1ccccc1N1CC(c2nc3ccccc3n2Cc2cccc(C)c2)CC1=O (configuration not stated)	none
O=[S+]1([O-])NC2(CCCN(Cc3ccc(C(F)(F)F)cc3)C2)COc2ccccc21 (configuration not stated)	none
COc1cccc(CC(=O)NCC(=O)N2CCCCCCNC(=O)CC2c2ccccc2)c1 (configuration not stated)	none
COc1ccc(C(=O)NCCSc2c(C)[nH]c3ccccc23)cc1	none
CCc1noc(-c2cn(C3CCN(C(=O)c4ccc(Cl)cc4)CC3)nn2)n1	none
COc1cccc(CNC(=O)C(=O)Nc2ccc3nc4n(c(=O)c3c2)CCCCC4)c1	none
Cc1ccc(-c2noc([C@@H]3CCCN3C(=O)CCCc3ccccc3)n2)cc1	Pf Dd2 inh 11µM
COc1ccc(C(=O)Nc2noc3ccccc23)cc1	none
CC(C)(C)OC(=O)N1CCC(c2nnc(SCc3ccccc3Cl)o2)CC1	none
CCCC(=O)N1CCc2cc(OC)c(OC)cc2C1COc1ccc2c(C)cc(=O)oc2c1 (configuration not stated)	Pf Dd2 inh 7.1µM
O=C(CSc1nc2c(oc3ccccc32)c(=O)[nH]1)Nc1cccc(Cl)c1	none
O=C(NC1CC1)c1ccc(Cn2c(SCc3ccccc3F)nc3cccnc32)cc1	none
COC(=O)N1CCCC(c2nn(-c3ccccc3)c(=O)[nH]2)C1 (configuration not stated)	none
CC(C)N1C(=O)OCC12CCN(Cc1ccc3c(c1)CCO3)C2 (configuration not stated)	none
COc1ccccc1CCNC(=O)C1CCN(c2nnc(-n3cccc3CNc3ccc(C)cc3)s2)CC1	none
O=C(C1CC=CCC1)N1CCC(Oc2ccccc2F)(C(=O)O)CC1 (configuration not stated)	none
O=C1NC2(CCN(C(=O)c3ccccc3)C2)Oc2ccccc21 (configuration not stated)	none
COCc1nc(C2CCN(C(=O)C3CCCCC3)C2)no1 (configuration not stated)	none
COc1ccc(-c2nnc(C[C@@H]3C[C@@H](C(C)C)[C@H](CNCc4ccncc4)C=C3C)o2)cc1	Pf Dd2 inh 4µM
COc1ccc(CCNC(=O)c2cnn(-c3cccc(C)c3)c2C2CCN(C(=O)OC(C)(C)C)CC2)cc1OC	Pf Dd2 inh 11µM
Cc1cccc(OCCc2noc(C3CCCN3C(=O)c3n[nH]c(=O)c4ccccc34)n2)c1 (configuration not stated)	none
O=C(Nc1ccc(F)cc1)N1CC[C@H]2COC(=O)N2c2cc(F)ccc2C1	none
COc1cccc(-c2ccc(CN3CCCC(c4nc5ccc(C)cc5c(=O)[nH]4)C3)cc2)c1 (configuration not stated)	Pf Dd2 inh 7.9µM!
Cc1ccc(CN2C(=O)[C@@H]3C[C@@H](O)CN3C3(CN(Cc4ccc(Cl)cc4)C3)C2=O)o1	none
O=C(NCC1Cn2cccc2CN1Cc1ccccc1)NC1CCCCC1 (configuration not stated)	none
COc1ccc(C(=O)N2CCCn3ccnc3C2C(C)C)c(OC)c1 (configuration not stated)	none
O=C(Cc1ccccc1)N1CCC2(CC1)CN(c1ccncn1)CC2CO (configuration not stated)	none
COc1cccc(N2C(=O)NC(=NC3CCCCC3)C23CCCN([S+](=O)([O-])c2cccc(C(F)(F)F)c2)C3)c1 (configuration not stated)	Pf Dd2 inh 13µM
COc1ccc(-c2n[nH]c3c2CC(=O)N(Cc2ccccc2F)C3)cc1F	none

Screening data as filed in PubChem BioAssay.
